Screening results as filed in PubChem BioAssay.
Jurkat NFkB inh: lowers PMA/ionomycin-induced NF-kB signal in Jurkat cells; PMA/ionomycin-induced NF-kB luciferase reporter, luminescence; inhibition, % at 4 µM; 330,000 tested, 0.53% active; in the data active = inhibition above about 50%
TAG inh: triacylglycerol accumulation inhibition; H9c2 cells, Nile Red lipid (TAG) fluorescence; cells loaded with 200 µM oleic acid; inhibition, % at 12.5 µM; 230,000 tested, 0.66% active; AID 651582;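 active = pattern-corrected inhibition of lipid staining of at least 50% with the nuclear-stain viability signal not falling by more than 50%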
Cardio protect: modulators protecting cardiomyocytes from myocardial damage | H9c2 cardiomyocytes, H2O2 injury protection, ATPLite, 2 h | protection from H2O2 cell death, % at 20 µM | 360,000 tested, 0.63% active | AID 588492;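 active = compounds giving at least 50% protection of heart cells from peroxide-induced death in the single-dose screen, raw or plate-pattern-corrected value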
Gli-Sufu antag: antagonists of Gli-Sufu signaling. Sufu-KO-LIGHT fibroblasts, Gli luciferase reporter luminescence. inhibition, % at 5 µM. 340,000 tested, 0.74% active. AID 588413;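 active = inhibition above about 55%, limit read from the data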
NR2F2 inh: inhibitors of human COUP-TFII (NR2F2) | P24468 | HEK293T NGFI-A luciferase reporter, luminescence | inhibition, % at 8.6 µM | 370,000 tested, 0.7% active | AID 686940;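 active = inhibition above a per-plate cutoff, mean inhibition of test wells between control levels plus 3 SD, cut at about 38% in these data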;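 also: cells cotransfected with COUP-TFII expression vector driving the NGFI-A reporter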
Target sequence (P24468 whole entry, looked up): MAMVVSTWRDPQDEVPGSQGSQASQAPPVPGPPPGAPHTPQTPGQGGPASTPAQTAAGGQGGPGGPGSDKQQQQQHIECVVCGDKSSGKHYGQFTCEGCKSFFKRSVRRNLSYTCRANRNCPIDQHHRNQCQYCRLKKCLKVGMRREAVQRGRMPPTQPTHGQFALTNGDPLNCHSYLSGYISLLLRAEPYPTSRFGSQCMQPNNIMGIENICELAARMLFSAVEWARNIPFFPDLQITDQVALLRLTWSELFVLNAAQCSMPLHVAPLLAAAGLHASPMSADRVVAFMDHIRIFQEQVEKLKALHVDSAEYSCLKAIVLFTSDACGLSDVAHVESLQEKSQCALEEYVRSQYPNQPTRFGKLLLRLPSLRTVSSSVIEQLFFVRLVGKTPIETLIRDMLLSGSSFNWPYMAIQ
697 NFkB inh: inhibitors of the PMA/ionomycin-induced NF-kB reporter in 697 B cells | 697 B-cell NF-kB luciferase reporter, 16 h | inhibition, % at 4 µM | 330,000 tested, 0.33% active | AID 435022; in the data active = inhibition above about 35%
Jurkat NFkB conf: inhibitors of the PMA/ionomycin-induced NF-kB reporter in Jurkat cells, retest; Jurkat NF-kB luciferase, 16 h; shares compounds with Jurkat NFkB inh; AID 435020; inhibition, % at 4 µM; 2,700 tested, 27% active;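 active = inhibition reaching about 45% at 4 µM in either replicate, limit read from the data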
A number is an active result; 0 = inactive; - = no result shown. Most compounds without a hit are left out; they make up all but 2.6% or so of the library.

SMILES	Jurkat NFkB inh	TAG inh	Cardio protect	Gli-Sufu antag	NR2F2 inh	697 NFkB inh	Jurkat NFkB conf
CN(C)CC(=O)N[C@H]1C[C@@H]2O[C@@H](CO)CC[C@@H]2O[C@@H]1CCc1ccc(C2=CCCCC2)cc1	-	-	-	-	0	-	-
CC[C@@]1(c2cccc(Cl)c2)C(=O)N(C(=O)OC(C)C)N1C(=O)OC(C)C	-	-	-	-	0	-	-
Cc1ccc2nc(-c3ccc(NC(=O)C4CCCO4)cc3)[nH]c2c1 (stereo not drawn)	0	-	0	0	0	0	0
O=C([C@@H]1C[C@H]1c1ccccc1)N1CC[C@H]2[C@H](CCCN2Cc2ccc(F)cc2)C1	-	-	-	-	0	-	-
COc1cc(C(=O)N2CCN(c3cccc(C)c3C)CC2)cc(OC)c1OC	63	56	0	0	0	0	0
CN1CCN(c2ccc(NC(=O)CSc3ccccc3)cc2F)CC1	0	0	0	0	0	0	0
O=C(Nc1ccc(N2CCCC2)c(Cl)c1)c1ccco1	0	-	0	0	0	0	0
CN(C)c1ccc(/C=C/c2ccc3ccccc3[n+]2C)cc1	93.0	-	0	87.1	71.5	0	65.6
CCCCC(CC)CO (stereo not drawn)	0	-	0	0	0	0	-
Cc1cc(-c2ccc3c(c2)COc2c4ccccc4nn2-3)on1	0	0	0	0	0	0	0
O=C(CNC(=O)c1ccccc1F)NCCN1C(=O)S/C(=C\c2ccc3c(c2)OCO3)C1=O	0	0	0	0	0	0	-
CC(C)C[C@@H]1COc2cc(Br)ccc2S(=O)(=O)N1Cc1cn(Cc2ccc(Br)cc2)nn1	-	-	-	-	0	-	-
C/C(=N\NC(=O)c1cc(-c2cccs2)nc2ccccc12)c1ccccn1	55	-	0	93	0	0	0
Cc1ccc(CNc2ccc3c(c2)nc(C)n3C)cc1	0	0	0	0	0	0	0
Cc1ccc(NC(=O)COc2cccc(C)c2C)cc1S(=O)(=O)N1CCCCCC1	0	0	0	0	0	0	-
CC1(C)Cc2nc3sc4c(=O)n(CC(=O)NCc5ccccc5)cnc4c3cc2CO1	61	-	0	0	0	0	0
Cn1c(=N)n(CC(=O)O)c2ccccc21	0	0	0	0	0	0	-
CCCC[C@H]1C2CC(OC(=O)NCCCc3ccccc3)C(C2)[C@H]2CCCCN21 (stereo partly drawn)	-	-	-	-	0	-	-
CCCCNC(=S)Nc1cccc2cnccc12	0	-	0	0	0	0	-
COC(=O)C1=C(C)N(C)C(=NCc2ccc(OC)cc2)NC1c1cccc(C(F)(F)F)c1 (stereo not drawn)	-	-	-	-	0	-	-
Cc1c(C(=O)OC2CCCC2)[nH]c2c1C(=O)CC(c1ccco1)C2 (stereo not drawn)	67	0	0	0	0	0	57
O=C(NN=Cc1c(O)ccc2ccccc12)c1ccc2c(c1)OCO2	67	0	0	0	0	0	82
CC(C)(C)c1cc(NC(=O)c2cccs2)no1	0	0	0	0	0	0	0
O=[N+]([O-])c1ccc(N/N=C/c2ccccc2O)cc1	61	-	0	0	0	0	0
CC1=Nc2cc(C(=O)NCCCOC(C)C)ccc2Sc2ccc(C)cc21	64	0	0	0	0	0	0
SMILES	Jurkat NFkB inh	TAG inh	Cardio protect	Gli-Sufu antag	NR2F2 inh	697 NFkB inh	Jurkat NFkB conf
CC(=C\C=O)/C(C)=C/CC[C@@H]1O[C@@H]2C[C@@H]3O[C@](C)(C[C@H]4C[C@H](O)[C@@H]5O[C@@H]6C[C@H](O)[C@@H](C)O[C@@]6(C)CC[C@H]5O4)[C@@H](O)CC[C@@]3(C)O[C@H]2[C@@H](O)[C@@H]1C	-	-	-	-	0	-	-
c1ccc2c(c1)nc(N1CCOCC1)c1nncn12	0	0	0	0	0	0	-
COc1cccc(CN(C)[C@H]2C[C@H]3c4[nH]c5ccccc5c4CCN3C[C@H]2[C@H](C)O)c1OC	-	-	-	-	0	-	-
CC(C)CNS(=O)(=O)CC1NCc2cc3c(cc21)OCO3 (stereo not drawn)	-	-	-	-	0	-	-
Cn1ncc2c(O/N=C(\N)c3ccc(C(C)(C)C)cc3)ncnc21	101	86	0	0	-	0	0
Cc1cccc(C(=O)Nc2nc3ncccn3c2-c2ccc(F)c(F)c2)c1	-	-	-	-	0	-	-
Cc1ccc2nc(NC(=O)Cc3cccs3)sc2c1	0	-	0	0	0	0	-
CCCCCN=C(N)N/N=C/c1c[nH]c2ccc(OC)cc12	100	0	0	0	0	0	0
O=C(CN1C(=O)C2CCCCN2C(=O)c2ccccc21)N1CCCC1 (stereo not drawn)	-	-	-	-	0	-	-
CN(c1ccccc1)S(=O)(=O)c1ccc(NC(=O)c2ccc(-c3ccccc3)cc2)cc1	0	-	0	0	0	0	-
O=C(Oc1ccc(/C=N/NC(=O)c2ccccc2O)cc1)c1ccccc1	0	-	0	0	0	0	-
Cc1cccc(N2CCN(C(=O)c3cc(S(=O)(=O)N4CCCC4)cn3C)CC2)c1C	61	0	0	0	0	0	0
O=C(/C=C/c1ccc2c(c1)OCO2)Nc1nc2ccccc2s1	0	-	0	0	0	0	0
Brc1ccc2c(c1)C(C1=NCCN1)c1ccccc1CS2 (stereo not drawn)	60	-	0	0	0	0	56
COC(=O)CSc1nnc(-c2ccc(NS(=O)(=O)c3ccc(Cl)s3)cc2)o1	-	-	-	-	0	-	-
O=C(O)CCC(=O)Nc1ccc(-c2nc3ccc(C(=O)c4ccccc4)cc3[nH]2)cc1	0	0	0	0	0	0	-
Cc1cc(-c2ccc(S(=O)(=O)N(C)c3ccc(C)c(C)c3)s2)on1	57	-	0	0	0	0	0
Cc1cccc(N(CC(=O)NC(C)(C)C)C(=O)CCC(=O)Nc2nccs2)c1	0	-	0	0	0	0	-
Cc1nc2ccc(NC(=O)c3cc(Cl)ccn3)cc2s1	0	-	0	0	0	0	0
COC(=O)C1CN(C2CCCC2)CCS(=O)(=O)N1Cc1ccc(OC)cc1 (stereo not drawn)	-	-	-	-	0	-	-
O=C(NCC(=O)N(Cc1cccs1)C(C(=O)NC1CCCCC1)c1ccncc1)c1ccco1 (stereo not drawn)	0	0	0	0	0	0	-
O=C(CC(Nc1ccc(F)cc1)C(=O)O)c1ccccc1 (stereo not drawn)	0	0	0	0	0	0	0
O=C(Nc1nc2c(s1)CCCC2)c1ccc2ncsc2c1	0	0	0	0	0	0	0
COc1ccc(-n2c(C)cc(C(=O)CSc3ccc(NC(C)=O)cc3)c2C)cc1	0	-	0	0	0	0	-
Clc1ccc(Cn2ncc3c(NCc4ccccc4)ncnc32)c(Cl)c1	65	-	-	-	0	0	0
SMILES	Jurkat NFkB inh	TAG inh	Cardio protect	Gli-Sufu antag	NR2F2 inh	697 NFkB inh	Jurkat NFkB conf
COC(=O)C1=C(C)N(C)C(=NCc2cccc(C(F)(F)F)c2)NC1c1ccccc1 (stereo not drawn)	-	-	-	-	0	-	-
O=C(Nc1ccc(Br)cc1F)c1ccc2c(c1)OCCO2	0	-	0	0	0	0	0
O=C(N[C@@H](Cc1cccnc1)C(=O)N1CCC[C@H]1C(=O)NC1CCCC1)c1ccccc1	-	-	-	-	0	-	-
Cc1onc(-c2ccccc2)c1C(=O)OCCOc1cccc(Cl)c1	52	0	0	0	0	0	0
CC(=O)Nc1sc2c(c1-c1nc3ccccc3s1)CCN(C(C)C)C2	84	92	0	0	-	0	0
COc1cccc(/C=C2\CC3(OC(=O)c4ccc(F)cc4)CCCN2C3)c1 (stereo not drawn)	-	-	-	-	0	-	-
Cc1ccc(CNc2ccc3c(c2)ncn3C(C)(C)C)cc1	0	0	0	0	0	0	0
C[C@@H]1COc2cccc(N3CCCC3)c2S(=O)(=O)N1	-	-	-	-	0	-	-
